Most compounds without a hit are left out; they make up all but 12% or so of the library.
G9a inh = G9a (human) methyltransferase inhibition; Potency, µM (highest dose often 102 µM), usual class: inhibitors; G9a H3K9 monomethylation, AlphaScreen, 2 h; 350,000 tested, 8.8% active; Q96KQ7; AID 504332; also: nearly all actives have a fitted effect of over 75% in size
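Chemiluminescent proximity detection of H3K9 monomethylation, read after 10 min bead incubation in the dark. Reaction: 20 nM G9a, 500 nM biotin-H3K9 peptide, 20 uM SAM cofactor, 2 h, room temperature, following 15 min enzyme-compound preincubation.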
PLK1 PBD inh = blocks phosphopeptide binding to human PLK1 polo-box domain; P53350; Plk1 PBD binding of FITC phosphopeptide, fluorescence polarization; Potency, µM, most hits filed as inhibitors; 360,000 tested, 2.8% active; AID 720504; also: series mostly up to about 57 µM; nearly all actives have a fitted effect of over 65% in size
JMJD2A Tudor = blocks the human JMJD2A Tudor domain. AID 504339. O75164. 390,000 tested, 4.4% active. Potency, µM (series often up to 114 µM), most hits filed as inhibitors. AlphaScreen JMJD2A-Tudor / H3K4me3 peptide binding; also: nearly all actives have a fitted effect of over 50% in size
BAZ2B block = BAZ2B (human) inhibition. 360,000 tested, 4.4% active. Potency, µM (top dose mostly 114 µM), actives largely listed as inhibitors. AlphaScreen BAZ2B-H3K14Ac peptide displacement. Q9UIF8; also: nearly all actives have a fitted effect of over 60% in size
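Protein-peptide AlphaScreen: BAZ2B 50 nM, b-H3K14Ac 50 nM, 1x PBS pH 7.4 + 0.01% Tween-20. Preincubation 30 min RT; cpd 30 min RT (top 110 uM); beads 20 min RT, light-protected.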
PI5P4K alpha inh = blocks human PI5P4K alpha kinase activity. PI5P4Kalpha enzyme, ADP-Glo luminescence, 60 min; hits give low values. max response, %. 330,000 tested, 1.2% active; active = max response of -50% or lower; inconclusive = between -30% and -50%; inactive = -30% or higher; also: value at the top dose of about 77 µM
Target sequence (P48426 whole entry, looked up): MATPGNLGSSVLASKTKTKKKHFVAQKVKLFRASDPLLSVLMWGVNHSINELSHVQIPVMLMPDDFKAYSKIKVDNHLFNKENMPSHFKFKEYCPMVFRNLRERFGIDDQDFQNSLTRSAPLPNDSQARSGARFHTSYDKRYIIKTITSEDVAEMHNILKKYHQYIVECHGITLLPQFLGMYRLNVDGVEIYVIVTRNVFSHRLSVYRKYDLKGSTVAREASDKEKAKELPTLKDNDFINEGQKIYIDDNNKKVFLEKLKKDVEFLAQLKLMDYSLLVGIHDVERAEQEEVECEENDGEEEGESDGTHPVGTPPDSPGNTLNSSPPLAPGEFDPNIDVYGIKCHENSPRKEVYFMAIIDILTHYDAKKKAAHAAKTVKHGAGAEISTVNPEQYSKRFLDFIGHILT
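Enzyme plus substrate dispensed, test compounds pinned in, then ATP (5 microM final) added. After 60 min at RT, ADP-Glo reagent 1 for 45 min and reagent 2 for 30 min preceded luminescence imaging.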
HP1b binding inh = inhibitors of HP1-beta chromodomain binding to methylated histone tails. 390,000 tested, 0.56% active. AlphaScreen HP1-beta / biotin-H3K9me3 peptide binding. Potency, µM (doses to about 114 µM), hits mostly inhibitors. AID 540317. P83916; also: nearly all actives have a fitted effect of over 70% in size
Target sequence (P83916 whole entry, looked up): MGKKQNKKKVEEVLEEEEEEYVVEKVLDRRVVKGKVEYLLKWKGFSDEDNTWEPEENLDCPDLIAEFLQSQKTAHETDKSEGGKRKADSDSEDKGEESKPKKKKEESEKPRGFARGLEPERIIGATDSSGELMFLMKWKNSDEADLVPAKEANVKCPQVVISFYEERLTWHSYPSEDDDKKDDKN
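Compound inhibition of the preformed complex between 50 nM HP1-beta and 50 nM biotinylated H3K9me3 peptide was read by AlphaScreen. Buffer was PBS pH 7.4 with 0.01% Tween-20. Incubations ran 30 min at room temperature, with 10 ug/mL donor/acceptor beads.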
Of the large screens only hits and unclear results are named; the others gave an inactive call. Unless noted, calls follow the shape of the dose curve; as a rule, active = well fitted curve in the direction sought with a large enough effect; inconclusive = small, poorly fitted or top-dose-only effect, or another doubt; inactive = no such curve, though single readings can be large; an effect the other way counts as inactive or inconclusive.

COc1ccc(S(=O)(=O)c2cn(CC(=O)Nc3cc(C)ccc3C)c3ccccc3c2=O)cc1	none (no result: PLK1 PBD inh, PI5P4K alpha inh)
Cc1ccc(CN2CC(C(=O)NNC(=O)c3ccc(F)cc3)CC2=O)cc1 (centres undefined)	none
OC1CCCN(CC(O)c2ccccc2)C1 (centres undefined)	G9a inh 3.2µM, JMJD2A Tudor 40µM, BAZ2B block 50µM
O=C(N/N=C/c1cc(Br)cc(Br)c1O)c1cccc(N2CCCC2=O)c1	JMJD2A Tudor 89.1µM, BAZ2B block inconclusive
Cc1ccc(S(=O)(=O)N2CCCCC2)cc1C(=O)NCCN1CCOCC1	none
NC(=O)N1CCC2(CC1)NC(=O)N(c1ccccc1)N2	G9a inh 7.94µM
Cc1cc2ccccn2c1C(=O)Nc1ccccc1	none
COCCn1nnnc1C(c1cccc(C(F)(F)F)c1)N1CCN(Cc2ccccc2)CC1 (centres undefined)	G9a inh 50.1µM, BAZ2B block inconclusive
O=C(O)c1cccc(-c2ccc3c(c2)OCO3)c1	none
O=C(Cc1ccc2ccccc2c1)Nc1ccccc1Br	none
CCCCc1nn2c(=O)cc(COC(=O)c3ccco3)nc2s1	none (no result: PLK1 PBD inh, PI5P4K alpha inh)
COc1ccc(CCNc2oc(Cc3cccc4ccccc34)nc2C#N)cc1OC	G9a inh inconclusive, JMJD2A Tudor inconclusive, BAZ2B block inconclusive, HP1b binding inh inconclusive
Cc1ccccc1Nc1c(-c2cccc(O)c2)nc2ccc(Br)cn12	none (no result: PLK1 PBD inh, PI5P4K alpha inh)
S=C(Nc1cc(Cl)ccc1Cl)Nn1cnnc1	G9a inh 7.9µM, PLK1 PBD inh 21µM
Cc1oc2c(cc(NS(=O)(=O)c3ccc(F)cc3)c3ccccc32)c1C(=O)O	G9a inh inconclusive, PI5P4K alpha inh inconclusive, HP1b binding inh inconclusive
O=C(C1=C(O)C(=O)N(CCOCCO)C1c1cccs1)c1cccs1 (centres undefined)	G9a inh 45µM, JMJD2A Tudor inconclusive, BAZ2B block inconclusive
CN(C)c1ncc2nc(-c3cc(F)cc(F)c3)c(=O)n(C[C@H]3CCCO3)c2n1	none (no result: PLK1 PBD inh, JMJD2A Tudor, BAZ2B block, PI5P4K alpha inh, HP1b binding inh)
Cc1cc(C(=O)COC(=O)c2n[nH]c3ccccc23)c(C)n1C	G9a inh inconclusive, JMJD2A Tudor 63µM, BAZ2B block inconclusive
Cc1ccc(S(=O)(=O)c2nnn3c2nc(Nc2ccc(C(C)C)cc2)c2sccc23)cc1C	none (no result: PLK1 PBD inh, PI5P4K alpha inh)
O=C(/C=C/NCC(=O)c1ccccc1)c1ccc(Br)cc1	G9a inh 6.3µM
O=C(Nc1cc(Cl)ccc1Cl)C1(c2cccs2)CCOCC1	none (no result: PLK1 PBD inh, PI5P4K alpha inh)
Cc1ccc(S(=O)(=O)Cn2nnnc2C(C(C)C)N2CCSCC2)cc1 (centres undefined)	G9a inh 35µM (no result: PI5P4K alpha inh)
NNc1ccc(Cl)nn1	JMJD2A Tudor 8.9µM, BAZ2B block 20µM, HP1b binding inh 79µM (no result: G9a inh)
CC(C)(CC(=O)O)CC(=O)N1CCCN(c2nccc(C(F)(F)F)n2)CC1	none
C[C@@H]1CN([C@H](C)CO)C(=O)c2cc(C#CC(C)(C)O)cnc2O[C@@H]1CN(C)C(=O)C1CC1	none (no result: G9a inh, JMJD2A Tudor, BAZ2B block, HP1b binding inh)
COc1cc(OC)c(/C=N/N2CCN(c3ccccc3OC)CC2)c(OC)c1	JMJD2A Tudor inconclusive, BAZ2B block inconclusive
O=C(Nc1ccc(O)cc1)c1ccc2c(c1)C(=O)N(Cc1ccco1)C2=O	JMJD2A Tudor inconclusive, BAZ2B block inconclusive, PI5P4K alpha inh -57
Cc1ccc(C(=O)C2=C(O)C(=O)N(c3ncccn3)C2c2ccc(Cl)cc2)o1 (centres undefined)	G9a inh 10µM
CC(C)c1ccc(CNC(=O)C(=O)NCCCn2ccnc2)cc1	BAZ2B block 50.1µM
O=C(COc1ccccc1)NNC(=S)NC(=O)c1ccc(Cl)cc1Cl	G9a inh 1.4µM (no result: PI5P4K alpha inh)
Cc1ccc(NC(=O)CN2C(=O)N/C(=C/c3cc(C)n(-c4cccc(C(=O)O)c4)c3C)C2=O)cc1	G9a inh 13µM, PLK1 PBD inh inconclusive, JMJD2A Tudor inconclusive, BAZ2B block 22µM, PI5P4K alpha inh inconclusive, HP1b binding inh inconclusive
O=C(NCc1ccc(F)cc1)OC1CC2CC1[C@H]1CCCCN1C2=O (some centres undefined)	none (no result: G9a inh, JMJD2A Tudor, BAZ2B block, HP1b binding inh)
CN(C)S(=O)(=O)c1cccc(-c2nnc(SCC(=O)NCCCCCC(=O)O)n2-c2ccc(F)cc2)c1	G9a inh 16µM, JMJD2A Tudor inconclusive
CCCC[C@H]1CCCO[C@@](C(=O)NCc2ccccn2)(C(F)(F)F)C1	none (no result: G9a inh, PLK1 PBD inh, BAZ2B block, PI5P4K alpha inh)
Cc1nn(C)cc1-c1csc(N)n1	none
C=CCN(CC=C)C(=S)NC(=O)/C=C/c1ccc(C)cc1	none
C#CCOCCOCCOCCNc1nc(N2CCN(C(=O)[C@H](CC(N)=O)n3cc([C@@H](N)C(C)C)nn3)CC2)nc(N2CCN(C(=O)[C@H](CC(N)=O)n3cc([C@@H](N)C(C)C)nn3)CC2)n1	JMJD2A Tudor 25µM (no result: G9a inh, BAZ2B block)
Cc1nc2c(C(=O)NCc3ccccc3)c[nH]n2c(=O)c1Cl	G9a inh 79µM, PLK1 PBD inh inconclusive (no result: PI5P4K alpha inh)
C=C(CCC12O[C@H](C(=O)O)[C@@](O)(C(=O)O)[C@](C(=O)O)(O1)[C@H](OC(=O)/C=C/[C@@H](C)C[C@@H](C)CC)[C@H]2O)[C@@H](OC(C)=O)[C@H](C)Cc1ccccc1	none (no result: PLK1 PBD inh, JMJD2A Tudor, BAZ2B block, PI5P4K alpha inh, HP1b binding inh)
Cc1nc2nc(NC(=O)c3ccc(C(C)(C)C)cc3)[nH]n2c(=O)c1C	none (no result: PLK1 PBD inh, PI5P4K alpha inh)
O=C(CSc1ncn(-c2ccccc2)n1)Nc1nc(-c2ccccc2)cs1	none (no result: PI5P4K alpha inh)
CN(C)S(=O)(=O)c1cccc(N=C2NN=C(c3ccccc3)CS2)c1	G9a inh 35µM, PLK1 PBD inh inconclusive, HP1b binding inh inconclusive
Cc1cc(C)cc(N(CC(=O)Nc2ccc(C(F)(F)F)cc2)S(=O)(=O)c2c(C)[nH]c(=O)[nH]c2=O)c1	G9a inh 25µM
O=C(Nc1nnc(-c2ccc3c(c2)CCCC3)o1)c1ccccc1	none
Cc1ccccc1-c1nc(SCC(=O)NCc2ccc(F)cc2)c2c(=O)n(C)c(=O)n(C)c2n1	none (no result: PLK1 PBD inh, PI5P4K alpha inh)
O=C(CSc1nc2c(c(=O)n1-c1ccc(F)cc1)SCC2)Nc1ccc2c(c1)OCO2	none (no result: G9a inh, BAZ2B block, PI5P4K alpha inh)
CC1(CC(=O)Nc2ccccc2)NC(=S)N(c2ccccc2)N1 (centres undefined)	G9a inh inconclusive, PLK1 PBD inh 27µM, JMJD2A Tudor 5.6µM, BAZ2B block inconclusive
Cc1ccc(N2C(=O)c3cccc4c(N)ccc(c34)C2=O)c2cccnc12	G9a inh inconclusive, JMJD2A Tudor inconclusive
Cc1ccc(S(=O)(=O)Cn2nnnc2C(C(C)C)N2CCC(O)CC2)cc1 (centres undefined)	none
CCOC(=O)N1CCN(S(=O)(=O)c2ccc(C(=O)NNc3nc4c(C)cc(C)cc4s3)cc2)CC1	G9a inh 45µM, JMJD2A Tudor inconclusive
CCn1c(CCn2c3ccccc3c3ccccc32)n[nH]c1=S	G9a inh 22µM, BAZ2B block inconclusive
CCOC(=O)C1=C(C)N(CCCC(=O)O)C(=O)NC1c1cccs1 (centres undefined)	PI5P4K alpha inh -66 (no result: G9a inh, BAZ2B block)
CCC(COC(=O)c1ccccc1)Oc1cc(NCc2ccccc2)c2ncn(C(C)C)c2c1 (centres undefined)	JMJD2A Tudor 45µM (no result: G9a inh, BAZ2B block)

Source: PubChem
